Key:
Conditions in all cases: concentration: 1 μM, replicates: in singlicate; n = 1
PAK1 = test system: PAK1
PAK2 = test system: PAK2
PAK3 = test system: PAK3
PAK4 = test system: PAK4
PAK6 = test system: PAK6
PAK7 = test system: PAK7
PCTK1 = test system: T1, PCTK1
T1 construct: gene CDK16

PCTK2 = test system: T2, PCTK2
T2 construct: gene CDK17

PCTK3 = test system: T3, PCTK3
T3 construct: gene CDK18

PDGFRA = test system: PDGFRA
PDGFRB = test system: PDGFRB
PDPK1 = test system: PDPK1
PFTAIRE2 = test system: PFTAIRE2
PFTK1 = test system: T4, PFTK1
T4 construct: gene CDK14

PHKG1 = test system: PHKG1
PHKG2 = test system: PHKG2
PIK3C2B = test system: PIK3C2B
PIK3C2G = test system: PIK3C2G
PIK3CA = test system: PIK3CA
PIK3CB = test system: PIK3CB
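Further: KINOMEscan kinase panel screen.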

| SMILES | %Inh (PAK1) [%] | %Inh (PAK2) [%] | %Inh (PAK3) [%] | %Inh (PAK4) [%] | %Inh (PAK6) [%] | %Inh (PAK7) [%] | %Inh (PCTK1) [%] | %Inh (PCTK2) [%] | %Inh (PCTK3) [%] | %Inh (PDGFRA) [%] | %Inh (PDGFRB) [%] | %Inh (PDPK1) [%] | %Inh (PFTAIRE2) [%] | %Inh (PFTK1) [%] | %Inh (PHKG1) [%] | %Inh (PHKG2) [%] | %Inh (PIK3C2B) [%] | %Inh (PIK3C2G) [%] | %Inh (PIK3CA) [%] | %Inh (PIK3CB) [%] |
| --- | --- | --- | --- | --- | --- | --- | --- | --- | --- | --- | --- | --- | --- | --- | --- | --- | --- | --- | --- | --- |
| CSc1ccc(NC2=C(c3ccccc3Cl)C(=O)NC2=O)cc1 [SB-342411] | 0 | 0 | 14 | 29 | 8 | 15 | 29 | 31 | 67 | 0 | 31 | 80 | 20 | 25 | 0 | 25 | 0 | 17 | 0 | 3 |
| COc1ccc(Nc2nccc(N3CCC(NC(=O)Nc4ccc5c(c4)OCO5)C3)n2)cc1 (stereo not shown) [GSK1379745] | 0 | 6 | 0 | 0 | 0 | 0 | 6 | 17 | 32 | 0 | 24 | 27 | 11 | 7 | 0 | 9 | 9 | 0 | 0 | 0 |
| NC(=O)c1sc(-n2cnc3ccccc32)cc1OCc1ccccc1F [GSK1024306] | 14 | 16 | 0 | 0 | 0 | 4 | 0 | 0 | 1 | 0 | 2 | 19 | 7 | 6 | 0 | 0 | 0 | 0 | 0 | 0 |
| Cl.c1ccc(Cn2ccc3cc(Nc4ncnc5ccccc45)ccc32)cc1 [GW275568] | 12 | 13 | 0 | 9 | 8 | 35 | 0 | 16 | 18 | 2 | 35 | 22 | 28 | 29 | 0 | 23 | 31 | 3 | 14 | 0 |
| Nc1nc(-c2cccnc2)c(-c2ccnc3ccccc23)s1 [GW684083] | 0 | 4 | 20 | 0 | 0 | 0 | 0 | 0 | 11 | 0 | 28 | 0 | 16 | 27 | 14 | 0 | 0 | 0 | 0 | 0 |

— PMC5540273 (PLoS ONE, 2017)
